According to the supplement of paper PMC10981050:
“And” between values parts separate entries of the source, which are not always exact repeats. Equal entries are not always repeated. Structures can show the parent of a compound that is named as a salt.

Tests used:
Experiment in all cases: cell viability relative to vehicle control; higher = less cytotoxic
Details in all cases: 10 µM
K562 = test system: K562
Procedure, shortened: (§1)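 CRISPR-edited mutant clones and isogenic wild-type clones from four leukaemia lines were screened against Selleck bioactive, kinase and epigenetic probe libraries, with identity-inconsistent compounds excluded. Each compound was acoustically dispensed at a single 10 µM dose into 384-well plates holding 2000 cells in 50 µL medium per well. After 48 h the supernatant was removed and CellTiter-Glo luminescence was read. Viability was expressed as percent of the on-plate vehicle control and analysed in Genedata Screener.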

MARIMO = test system: MARIMO
Procedure, shortened: as §1

MOLM14 = test system: MOLM14
Procedure, shortened: as §1

OCI-AML2 = test system: OCI-AML2
Procedure, shortened: as §1

Structure (SMILES)	cell viability (K562; SRSF2 genotype: SRSF2 P95H/wt)	cell viability (K562; SRSF2 genotype: SRSF2 wt/wt) [%]	cell viability (MARIMO; SRSF2 genotype: SRSF2 P95H/wt) [%]	cell viability (MARIMO; SRSF2 genotype: SRSF2 wt/wt) [%]	cell viability (MOLM14; SRSF2 genotype: SRSF2 P95H/wt) [%]	cell viability (MOLM14; SRSF2 genotype: SRSF2 wt/wt) [%]	cell viability (OCI-AML2; SRSF2 genotype: P95H/wt) [%]	cell viability (OCI-AML2; SRSF2 genotype: wt/wt) [%]
COc1cc2c(cc1Cc1cccc(Cl)c1F)c(=O)c(C(=O)O)cn2[C@H](CO)C(C)C [Elvitegravir (GS-9137)]	52% and 50.4%	45.1	40.2	39.1	57.3	35	12.9	15.9
O=C1O[C@H]2[C@@H]3OC(=O)c4cc(O)c(O)c(O)c4-c4c(cc(O)c(O)c4O)C(=O)OC[C@H]2O[C@@H](OC(=O)c2cc(O)c(O)c(O)c2)[C@@H]3OC(=O)c2cc(O)c(O)c3c2[C@@H]2C1=CC(=O)[C@](O)(O3)C2(O)O [Geraniin]	94.9% and 95.9%	103	97.3	86	106	97.7	96.1	92.1
O=S(=O)(Cl)c1ccc(-c2ccccc2)cc1 [Biphenyl-4-sulfonyl chloride]	109% and 104%	107	99	100	108	105	105	113
CC(C)N(CCCCOCC(=O)NS(C)(=O)=O)c1cnc(-c2ccccc2)c(-c2ccccc2)n1 [Selexipag]	110% and 100%	100	97	109	97.6	98.2	96.9	109
CC(C)(C)OC(=O)N[C@H]1CCCCC/C=C\[C@@H]2C[C@@]2(C(=O)NS(=O)(=O)C2CC2)NC(=O)[C@@H]2C[C@@H](OC(=O)N3Cc4cccc(F)c4C3)CN2C1=O [Danoprevir (ITMN-191)]	97.7% and 108%	98.9	106	106	96.8	101	123	108
CC(C)=CCC[C@](C)(O[C@@H]1O[C@H](CO[C@@H]2O[C@@H](CO)[C@H](O)[C@H]2O)[C@@H](O)[C@H](O)[C@H]1O)[C@H]1CC[C@]2(C)[C@@H]1[C@H](O)C[C@@H]1[C@@]3(C)CC[C@H](O[C@@H]4O[C@H](CO)[C@@H](O)[C@H](O)[C@H]4O[C@@H]4O[C@H](CO)[C@@H](O)[C@H](O)[C@H]4O)C(C)(C)[C@@H]3CC[C@]12C [Ginsenoside Rc]	103% and 101%	100	99.1	101	110	99.2	104	93.5
O=C(O)CSCC(=O)NC1CCSC1=O (stereo unspecified) [Erdosteine]	101% and 96.3%	97.8	101	102	97.8	98	89.9	96.9
O=C(O)Cc1ccc(O)cc1 [4-Hydroxyphenylacetic acid]	100% and 101%	101	96.8	104	95.7	101	95.5	108
N[C@@H](C(=O)N[C@@H]1C(=O)N2C(C(=O)O)=C(Cl)CS[C@H]12)c1ccccc1 [Cefaclor]	109% and 110%	113	104	104	108	106	112	123
CC(=O)O[C@]1(C(C)=O)CC[C@H]2[C@@H]3C=C(Cl)C4=CC(=O)[C@@H]5C[C@@H]5[C@]4(C)[C@H]3CC[C@@]21C [Cyproterone acetate]	87.2% and 85.8%	84.7	66.1	71.6	86.2	93.3	75	77.4
O=C(Nc1ccccc1-c1cn2c(CN3CC[C@@H](O)C3)csc2n1)c1ccc2ccccc2c1	23.9% and 46%	39.3	57.1	65	72.4	80.5	65.3	64.4
Cc1cc(CN2CCN(c3c(Br)cnc4nc(-c5ccc(N6CCN(C)CC6)cc5)[nH]c34)CC2)no1	19.6% and 18.5%	24.2	88.8	87	0.57	0.62	6.22	1.52
CO/N=C(\C(=O)N[C@@H]1C(=O)N2C(C(=O)OCOC(=O)C(C)(C)C)=C(/C=C\c3scnc3C)CS[C@H]12)c1csc(N)n1 [Cefditoren pivoxil]	103% and 99.7%	101	104	111	94.5	103	102	111
COCCc1ccc(OCC(O)CNC(C)C)cc1 (stereo unspecified) [Metoprolol tartrate]	107% and 106%	106	102	104	104	105	106	106
CCOC(=O)c1ccc(N)cc1 [Benzocaine]	92% and 83.9%	94.2	84	91.7	87.9	92.4	91.4	94.6
C[C@H](CCC(=O)NCCS(=O)(=O)O)[C@H]1CC[C@H]2[C@@H]3[C@H](O)C[C@@H]4C[C@H](O)CC[C@]4(C)[C@H]3C[C@H](O)[C@]12C [Taurocholic acid sodium salt hydrate]	110% and 102%	107	107	108	103	111	106	107
CCc1ccc(C(=O)C(C)CN2CCCCC2)cc1 (stereo unspecified) [Eperisone hydrochloride]	91.5% and 94.7%	93.1	81.3	95.5	38.1	70	33.5	47.8
COc1cc(C(=O)O)ccc1NC(=O)[C@@H]1N[C@@H](CC(C)(C)C)[C@](C#N)(c2ccc(Cl)cc2F)[C@H]1c1cccc(Cl)c1F [Idasanutlin (RG-7388)]	96.7% and 98.2%	86.3	116	131	86.5	102	102	118
OCCc1c[nH]c2ccccc12 [Tryptophol]	102% and 92.7%	94.7	100	110	97.8	99.4	90.5	111
C=CCc1ccc(O)c(-c2cc(CC=C)ccc2O)c1 [Magnolol]	85.6% and 95.6%	96.6	99.5	112	93.9	103	86.2	106
Cc1cnc(-c2cc(N3CCN(C(=O)CCS(C)(=O)=O)CC3)ncc2Cl)c(C)c1	98.7% and 98.8%	96.3	101	110	100	104	96.2	105

Structure (SMILES)	cell viability (K562; SRSF2 genotype: SRSF2 P95H/wt)	cell viability (K562; SRSF2 genotype: SRSF2 wt/wt) [%]	cell viability (MARIMO; SRSF2 genotype: SRSF2 P95H/wt) [%]	cell viability (MARIMO; SRSF2 genotype: SRSF2 wt/wt) [%]	cell viability (MOLM14; SRSF2 genotype: SRSF2 P95H/wt) [%]	cell viability (MOLM14; SRSF2 genotype: SRSF2 wt/wt) [%]	cell viability (OCI-AML2; SRSF2 genotype: P95H/wt) [%]	cell viability (OCI-AML2; SRSF2 genotype: wt/wt) [%]
Cc1cnc(NC(=O)C2=C(O)c3ccccc3S(=O)(=O)N2C)s1 [Meloxicam (Mobic)]	98.6% and 90.8%	90	86.4	103	90.8	92.7	86.6	99.4
Cn1c(=O)cc(N2CCC[C@@H](N)C2)n(Cc2ccccc2C#N)c1=O	96.9% and 97.8%	88.7	94	97.1	91.3	98.3	98	101
O=C(O)COc1nn(Cc2ccccc2)c2ccccc12 [Bendazac]	103% and 104%	108	106	111	103	106	111	115
CCN1CCN(Cc2ccc(C(=O)Nc3ccc(C)c(Oc4ccc5c(c4)CC(=O)N5)c3)cc2C(F)(F)F)CC1	4.41% and 19.5%	9.71	70.5	82.1	46.6	45	45	44.8
O=c1cc(-c2ccccc2)oc2cc(O[C@@H]3O[C@H](CO[C@@H]4O[C@H](CO)[C@@H](O)[C@H](O)[C@H]4O)[C@@H](O)[C@H](O)[C@H]3O)c(O)c(O)c12 [Oroxin B]	101% and 105%	98.7	102	104	112	107	95.6	98.6
COc1ccc(OC)c(C2C(C#N)=C(N)Oc3n[nH]c(-c4ccc5ccccc5c4)c32)c1 (stereo unspecified)	104% and 111%	105	98.9	99	98.7	102	105	106
CC(C)(CO)C(O)C(=O)NCCC(=O)O [Calcium D-Panthotenate]	95.3% and 94.5%	95.3	95.1	105	96.8	97.2	95.4	94
CNC[C@@H](O)c1ccc(O)c(O)c1 [L-Adrenaline (Epinephrine)]	101% and 90%	96.3	104	101	87.9	99.3	115	104
CCn1cc(C(=O)O)c(=O)c2cc(F)c(N3CCN(C)CC3)cc21 [Pefloxacin Mesylate Dihydrate]	83.5% and 78%	80.7	88	94.2	87.7	92.1	90.9	94.8
Cc1onc(-c2ccccc2Cl)c1C(=O)N[C@@H]1C(=O)N2[C@@H]1SC(C)(C)[C@@H]2C(=O)O [Cloxacillin sodium]	102% and 109%	97.6	102	106	102	106	105	108
Nc1cc(C(Cl)=C(Cl)Cl)c(S(N)(=O)=O)cc1S(N)(=O)=O [Clorsulon]	92.3% and 94.2%	99.7	103	107	104	99.8	99.9	112
CNC(=O)c1cc(Oc2ccc(NC(=O)Nc3ccc(Cl)c(C(F)(F)F)c3)cc2)ccn1 [Sorafenib Tosylate]	7.11% and 11.7%	11.8	35.8	29.3	9.9	11.5	9.8	11.3
CCNC(=O)Nc1ccc(-c2nc3c(c(N4CCOC[C@@H]4C)n2)CCN(C2COC2)C3)cc1	40.5% and 42.9%	39.5	61.5	53.6	37.4	28.8	36.3	33.7
CCCOc1ccc(C(=O)OCCN(CC)CC)cc1N [Proparacaine HCl]	99.7% and 99.3%	99.5	103	104	99.1	99.7	90.2	103
Cc1cnc(C(=O)O)c[n+]1[O-] [Acipimox]	99.3% and 96.5%	97.6	96.7	100	98.8	101	105	104
O=C(/C=C/c1ccc(O)cc1)c1ccc(O)cc1O [Isoliquiritigenin]	86.2% and 94.8%	84.4	83.3	98.4	53.5	74.7	89	98
CO[C@H]1CC[C@H](N2C(=O)CNc3ncc(-c4ccc(C(C)(C)O)nc4)nc32)CC1	27.9% and 28%	29.7	36.3	32.3	28.1	24.1	26	29.6
O=C(NOCC(O)CO)c1cc(Br)c(F)c(F)c1Nc1ccc(I)cc1F (stereo unspecified)	81.1% and 89.7%	83.2	41.3	37.3	50.1	36.6	40.6	45
Fc1ccc([C@@H]2CCNC[C@H]2COc2ccc3c(c2)OCO3)cc1 [Paroxetine HCl]	63.6% and 68.3%	67.6	44	44.1	47.7	56.5	43	52.4
CONC(=O)c1ccccc1Nc1cc(Nc2cc(C)nn2C(C)C)ncc1Cl	91.8% and 101%	105	93.2	101	82.9	102	95.8	103
CCC(CC)(NC(=O)C(C)C)C(=O)N[C@@H](CCCN=C(N)N)C(=O)NC1(C(=O)NC(c2ccc(F)cc2)c2ccc(F)cc2)CCCC1	98.6% and 103%	106	93.8	98.3	93.4	99.3	97.9	108
